Drawing on PubChem BioAssay (NCI), this text covers growth for 40 molecules.

SMILES strings stand for the structures. About 83,000 compounds went through this panel and 20% of them were active in at least one assay; those are over-represented in the sample as a whole.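 In brief: 96-well plates, 48 h treatment, single concentration, percent growth endpoint.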 Unmarked numbers belong to inactive results. Activity calls are given as the source filed them. The calls were made as follows: active = growth percent below 10; inactive = the rest.

For the experiment, the system named is HOP-62 NSCLC. Briefly: NCI-60 one-dose screen, 48 h (100 = growth as untreated, 0 = no growth, -100 = all killed). The conditions noted are these: 10 µM unless noted.
Regarding `NC(=O)n1c(=O)n(-c2cccc(C(F)(F)F)c2)c(=O)c2cc(-c3ccc(F)cc3F)ccc21`, the growth is -9.38% (active).
The value for `O=C1CSC(c2cn(-c3ccccc3)nc2-c2ccc(Cl)cc2)N1c1ccccc1` (stereo not given) was 99.6%.
The value for `COc1ccc(/C=N/NC(=O)CSc2nc(-c3cnccn3)cc(-c3cccs3)c2C#N)cc1` was 53.4%.
As for `C#Cc1cc(OC)c(C(=O)Nc2ccc(F)cc2C(=O)Nc2cccc(S(=O)(=O)C(F)(F)F)c2)cn1`, the figure is 16.3%.
For `CN1c2ccccc2Sc2cc(/C=N/Nc3ccnc4cc(Cl)ccc34)ccc21`, the growth is 96.6%.
As for `O=C(/C=C/c1cccc(F)c1)c1cccc(OCCCOc2cccc(C(=O)/C=C/c3cccc(F)c3)c2)c1`, the figure is 132%; as for `CN1CCN(Cc2ccc(NC(=O)c3cncc(C#Cc4cnc(N)nc4)c3)cc2C(F)(F)F)CC1`, 19.3%; as for `O=C(CSc1nc2ccccc2c(=O)n1-c1ccc(Cl)c(Cl)c1)Nc1ccc(S(=O)(=O)Nc2ccc(Cl)nn2)cc1`, 87.8%.
As for `Cc1[nH]c(C(=O)Nc2ccc(C(N)=O)cc2N2CCOC(C)C2)c(Cl)c1Cl` (stereo not given), the figure is 98.4%; as for `N#Cc1nc(-c2ccccc2)oc1N1CCC(C2(C(F)(F)F)N=N2)CC1`, 113%.
Consider `C/C(=C(\c1ccc(O)cc1)c1ccc(OCCN2CCCCCC2)cc1)c1ccc(Cl)cc1`, for which the growth is -82.5% (active).
`COc1ccc(C(=O)c2c(N)c(C#N)cn2-c2ccc(Cl)cc2Cl)cc1`: the growth was 99.7%.
As for `C#C[C@]1(O)CC[C@H]2[C@@H]3CC=C4c5sc(Nc6cccc(F)c6)nc5CC[C@]4(C)[C@H]3CC[C@@]21C`, the figure is 33.4%; as for `C[C@@H]1OCC2(CCN(c3cnc(C(=O)Nc4cc(F)cc5cccnc45)cn3)CC2)[C@@H]1N`, 83.8%; as for `Cn1c(SCC(=O)c2ccc(F)cc2)nc2ccccc2c1=O`, 93.6%.
As for `O=C(CCCCCC/C=C\c1csc(Br)n1)NO`, the figure is 88.9%.
As for `COc1ccc(-c2cc(-c3ccc(N4CCOCC4)cc3)n3c(n2)nc2ccccc23)cc1OC`, the figure is 94.8%.
With `CN(C)c1cccc2c(S(=O)(=O)Nc3cccc(-c4csc(NC(=O)CCCCCN5CCN(CCO)CC5)n4)c3)cccc12`, the growth is 84.9%.
As for `O=c1nc(Nc2ccc([N+](=O)[O-])cc2O)sc2ccccc12`, the figure is 47%; as for `CCc1cc(OC(=O)N2CCC(N3CCCCC3)CC2)ccc1Nc1cc(-c2ccc(-n3cccn3)cc2)[nH]n1`, 66.3%.
The value for `COc1ccc(-c2c(C(N)=O)c(N)n(Cc3nc4ccccc4[nH]3)c(=O)c2C#N)c(OC)c1` was 94.9%; that for `CCOC(=O)Nc1ccc2c(ccn2C(=O)c2cccc(F)c2)c1` was 35.2%; that for `CN(C)CCCOc1ccc(C(=C(c2ccccc2)C2CCCC2)c2ccc(OCCCN(C)C)cc2)cc1` was -72.6% (active).
On to `CN1CCC[C@]2(C)[C@H]3CC[C@@H]4[C@@H]5[C@H]6OC[C@@]5(CCC6(C)C)CC[C@@]4(C)[C@]3(C)CC[C@H]2C1(C)C`, for which the growth was 94.2%.
On to `CNC(=O)c1cc(-c2ccc(NC(=S)Nc3cccc(C(F)(F)F)c3)cc2)nc2cccnc12`, for which the growth is 102%.
The value for `CC1(C)C=Cc2cc(/C(N)=N/C(N)=N/c3nc4ccccc4s3)ccc2O1` was 5.82% (active); that for `C#Cc1cc(C(=O)Nc2ccc(CNCCN3CCOCC3)c(C(F)(F)F)c2)ccc1C` was 102%; that for `CC(C)(O)c1cncc(-c2ccc3ncc(C#N)c(N4CCc5cc(F)c(Cl)cc54)c3c2)c1` was 1.17% (active).
As for `CN1CCN(Cc2ccc(/C=N/Nc3ccnc4cc(Cl)ccc34)cc2)CC1`, the figure is 80.5%.
On to `Cc1ccc(C(=O)CSc2nnc(-c3ccc(-c4ccc(Cl)cc4)nc3C)o2)cc1`, for which the growth is 92.5%.
The value for `Cc1ccccc1N1CCN(C2=C(Cl)C(=O)c3ncccc3C2=O)CC1` was 59.5%; that for `O=C1Nc2ccccc2/C1=C/c1ccc(OCC(=O)c2ccccc2)cc1` was 99.7%; that for `CC1=C(C)C(=O)C(Nc2ccc3c(c2)OCCO3)=C(Br)C1=O` was 97.6%.
As for `CCN(CC)c1ccc(/C=N/NC(=O)c2ccc(S(N)(=O)=O)cc2)c(O)c1`, the figure is 11.6%; as for `Cc1ccc(S(=O)(=O)NCCCNc2nc(Nc3ccc(N4CCN(C)CC4)cc3)nc3ccsc23)cc1`, 97.1%; as for `CN1CCN(Cc2ccc(NC(=O)c3cncc(C#Cc4cnc5ccc(NCCO)nn45)c3)cc2C(F)(F)F)CC1`, -41.5% (active).
As for `COC(=O)c1cccc(NC2=C(Cl)C(=O)c3nc(C)ccc3C2=O)c1`, the figure is 113%; as for `O=C1Nc2cc(Cl)ccc2/C1=C\c1ccc(OCc2ccccc2)cc1`, 96.2%; as for `Cc1ccc(-c2csc(N/N=C/c3cccs3)n2)cc1`, 95.3%.
`O=[N+]([O-])c1ccc(NC(=S)NNC(=S)Nc2ccc(Br)cc2)cc1`: the growth is 94.9%.
